Bioassay records (PubChem)
Only some compounds are listed: those with a hit (about 1.3% of all), similar ones and a draw of the others.
NPR2 activator: GC-B (human) receptor activation | 370,000 tested, 0.11% active | activation, % at 10 µM | AID 1920062 | HEK293-GC-B cells, CNP EC30, cGMP TR-FRET; 0% at EC30 CNP, 100% saturating CNP;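 active = activation at 10 µM reaching about 35% in either raw or pattern-adjusted values, limit read from the data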
proKLK7 act: activators of human kallikrein-7 zymogen. P49862. purified proKLK7, EDANS-DABCYL substrate fluorescence; 100% is mature enzyme control, 0% vehicle. activation, % at 7 µM. 370,000 tested, 0.9% active;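 active = activation above the mean of all tested compounds plus 3 SD, computed per campaign excluding outliers beyond control limits, cut at about 13% in these data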
GC-A act: GC-A (human) enzyme activation; P16066; HEK293 GC-A cells, cGMP TR-FRET, EC30 ANP; 0% at EC30 ANP, 100% saturating ANP; activation, % at 10 µM; 370,000 tested, 0.14% active; AID 1671463; in the data active = activation above about 40%
Target sequence (P16066 whole entry, looked up): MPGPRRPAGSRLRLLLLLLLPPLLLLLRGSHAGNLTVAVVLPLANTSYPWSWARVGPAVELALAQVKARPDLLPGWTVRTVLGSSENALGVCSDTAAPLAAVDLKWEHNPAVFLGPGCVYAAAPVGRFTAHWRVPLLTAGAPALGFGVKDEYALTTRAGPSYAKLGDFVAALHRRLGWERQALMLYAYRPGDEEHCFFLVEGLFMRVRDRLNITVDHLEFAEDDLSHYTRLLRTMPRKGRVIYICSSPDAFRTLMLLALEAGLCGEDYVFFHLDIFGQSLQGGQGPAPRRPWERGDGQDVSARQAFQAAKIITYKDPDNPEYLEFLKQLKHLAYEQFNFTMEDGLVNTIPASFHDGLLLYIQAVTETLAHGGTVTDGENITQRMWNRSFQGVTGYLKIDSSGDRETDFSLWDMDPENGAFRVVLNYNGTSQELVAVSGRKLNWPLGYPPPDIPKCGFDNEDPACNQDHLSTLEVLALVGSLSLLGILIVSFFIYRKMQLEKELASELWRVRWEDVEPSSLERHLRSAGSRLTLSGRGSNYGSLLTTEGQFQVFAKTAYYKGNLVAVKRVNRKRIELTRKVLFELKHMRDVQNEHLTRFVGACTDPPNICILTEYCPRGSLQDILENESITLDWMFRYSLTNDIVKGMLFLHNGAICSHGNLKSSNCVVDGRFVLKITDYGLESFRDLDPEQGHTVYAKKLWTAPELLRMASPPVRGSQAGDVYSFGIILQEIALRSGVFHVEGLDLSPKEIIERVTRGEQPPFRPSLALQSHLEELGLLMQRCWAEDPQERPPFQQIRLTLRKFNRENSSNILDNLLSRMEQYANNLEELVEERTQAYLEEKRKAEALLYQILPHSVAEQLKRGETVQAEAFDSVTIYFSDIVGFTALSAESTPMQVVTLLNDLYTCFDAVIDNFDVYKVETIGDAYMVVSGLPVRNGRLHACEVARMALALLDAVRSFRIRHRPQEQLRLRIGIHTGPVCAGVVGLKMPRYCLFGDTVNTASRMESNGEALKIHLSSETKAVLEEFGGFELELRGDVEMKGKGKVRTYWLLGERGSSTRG
HIF activator: HIF pathway transcriptional activation. 300,000 tested, 0.32% active. activation, % at 7.5 µM (by protocol). AID 1910. U2OS HRE-luciferase reporter, luminescence; normalized: DMSO 0%, desferrioxamine 100%;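 active = mean activation of at least 10% of the iron chelator positive control signal, with at least half of replicates also reaching 10%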
KLK7 act conf: confirmation of human kallikrein-7 zymogen activators; shares compounds with proKLK7 act; purified proKLK7, EDANS-DABCYL substrate fluorescence; scaled: vehicle 0, mature enzyme 100; activation, % at 7 µM; 3,200 tested, 68% active;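 active = activation, as change over the incubation, above the mean of all tested compounds plus 3 SD, cut at about 13% in these data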
EDANS interfere: optically interferes with EDANS-DABCYL signal, flagging KLK7 hits; EDANS-DABCYL substrate fluorescence interference, no enzyme, 4 h; solvent 0%, active enzyme control 100%; activation, % at 7 µM; 3,200 tested, 80% active; shares compounds with proKLK7 act;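 active = activation above the all-compound mean plus 3 SD, ignoring values outside control-based bounds, cut at about 4.8% in these data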;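 note: value is the 4 h activation minus the activation read at time zero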
K7 EDANS ctr: EDANS fluorescence interference in dose response, no enzyme | EDANS-DABCYL peptide fluorescence interference | shares compounds with proKLK7 act | 250 tested, 20% active | AID 720493 | EC50, µM;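 active = compounds that raise the fluorescence signal in this interference counterscreen, with EC50 at or below 10 µM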;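 note: intact quenched peptide substrate alone read at 355 nm excitation and 520 nm emission; signal is fluorescence gain from T0 to T4 after four hours at room temperature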
* hit, by the source's call; · = no result shown.

SMILES | NPR2 activator | proKLK7 act | GC-A act | HIF activator | KLK7 act conf | EDANS interfere | others
CN1Cc2c(N3CCOCC3)nc3sc(C#N)c(N)c3c2CC1(C)C | 1.0 | 16.7* | 5.9 | -0.3 | 67.8* | 70.0*
CCN(Cc1cn(CC2CCCCC2)nn1)S(=O)(=O)c1ccccc1Br | 3.5 | 0.3 | 4.1 | · | · | ·
Cc1ccc(C2C=C(c3ccccc3)Nc3nc(N4C(=O)CCC4=O)nn32)cc1 (stereo not given) | -6.7 | 90.8* | -0.4 | · | -53.1 | -89.5
COc1ccc(OC)c(C(c2c(C)[nH][nH]c2=O)c2c(C)[nH][nH]c2=O)c1 | 7.6 | 12.9* | 1.3 | -1.0 | 20.5* | 20.0*
O=C(NCc1ccc(C(=O)N2CCCN(Cc3ccccc3)CC2)cc1)c1cccc(Br)c1 | -0.1 | 0.2 | -1.4 | · | · | ·
COCCCNC(=O)CC1C[C@H](C(=O)N2CCCCC2)[C@@]2(C)c3[nH]c4ccccc4c3CCN2C1=O (stereo not given in full) | -1.7 | 0.0 | 0.2 | · | · | ·
Cc1ccc2c(c1)c1c(n2CC(O)Cn2c(C)nc3ccccc32)C(=O)CCC1 (stereo not given) | -4.8 | -8.0 | -5.6 | -0.1 | · | ·
O=C(CSc1nnc(-c2ccccc2)n1-c1ccccc1)NN=Cc1ccc(-c2ccccc2)cc1 | 3.8 | 0.7 | -7.5 | · | · | ·
COc1ccc(CC(N)c2csc(Nc3ccc(S(C)(=O)=O)cc3)n2)cc1 (stereo not given) | -4.3 | 26.9* | -5.8 | · | -3.3 | -4.1
NC(=O)COc1ccc2cc(-c3ccccc3)c(=O)oc2c1 | -1.8 | 58.8* | 9.0 | 2.3 | 63.1* | 64.2*
COc1ccc(OC)c(/C=C/C(=O)N(C)CC(=O)Nc2ccc(N3CCOCC3)cc2)c1 | 0.5 | 20.8* | -2.5 | · | 19.2* | 14.8* | K7 EDANS ctr=>69.5
CCCC1CCC2(CC1)CCC2OC(=O)Nc1ccccc1OC (stereo not given) | -0.5 | · | -4.9 | · | · | ·
CCOc1ccc(/C(O)=C2/C(=O)C(=O)N(c3ccccn3)C2c2ccc(C)cc2)c(C)c1 (stereo not given) | -1.3 | 17.0* | 6.7 | -0.4 | 32.3* | 32.1*
CNc1cnc(-c2ccc(F)c(F)c2F)cn1 | -3.5 | 12.7* | 0.8 | · | 12.8* | 12.8*
N#C/C(=C\c1ccc(-c2nc3ccccc3s2)o1)C(N)=O | -0.8 | 17.2* | 14.4 | 1.3 | 7.4 | 5.9*
CCNC(=S)NNC(=O)c1cnccn1 | 11.8 | 0.1 | -0.2 | · | · | ·
O=C(OCc1cn(Cc2ccccc2Cl)nn1)N1CCOCC1 | 4.5 | 0.5 | 0.6 | · | · | ·
CC[C@]12c3[nH]c4cc(CCC(=O)N(C)C)ccc4c3CCN1C(=O)[C@@H](CC(=O)NCCCOC)C[C@@H]2C(=O)N1CCN(C(=O)C2CC2)CC1 | 0.3 | -0.3 | -1.7 | · | · | ·
COc1ccc(C2Nc3ccccc3C(=O)N2NS(C)(=O)=O)c(OC)c1 (stereo not given) | 1.5 | 68.6* | -1.5 | 0.8 | 10.6 | 15.1*
COC(=O)[C@]12C[C@H](CC(=O)N3CCCC3)C(=O)N(CCc3ccc(OC)c(OC)c3)C1=C[C@H](C1CCCC1)O[C@@H]2C | -4.3 | 0.3 | 1.0 | · | · | ·
O=C(NC1CCC(O)CC1)c1cc(-c2ccco2)nc2ccccc12 (stereo not given) | 2.0 | 27.9* | 2.2 | -0.3 | 12.9* | 10.9* | K7 EDANS ctr=>69.5
O=C(CCc1ccccc1)N[C@H]1[C@H](OC(=O)c2ccco2)CCC[C@@]12C(=O)N(Cc1ccccc1)c1ccccc12 | -1.5 | 0.8 | -5.4 | · | · | ·
CCCOC(=O)Oc1ccc2c(=O)c(Oc3cc(C)cc(C)c3)coc2c1 | 4.1 | 42.9* | 6.9 | -0.3 | 76.7* | 65.3* | K7 EDANS ctr=5.04*
COc1ccc2ccccc2c1/C=N/NC(=O)c1nnn(-c2nonc2N)c1C(C)C | 6.1 | 40.1* | -0.1 | -0.5 | -4.3 | -2.6
Cc1ccc(-c2cc(C(=O)OCC(=O)N(C)C3CCS(=O)(=O)C3)c3ccccc3n2)c(C)c1 (stereo not given) | -3.2 | 0.3 | 1.9 | -0.8 | · | ·
SMILES | NPR2 activator | proKLK7 act | GC-A act | HIF activator | KLK7 act conf | EDANS interfere | others
Cc1cc2nc(-c3ccc[nH]c3=O)[nH]c2cc1C | -15.3 | 67.8* | -19.6 | -0.9 | 63.6* | 70.8*
CC1(C)CC(=O)C(C=Nc2cccnc2/N=C/C2=C(O)CC(C)(C)CC2=O)=C(O)C1 | 1.2 | 25.1* | 3.0 | 0.1 | -7.2 | -3.6
CNC(=O)/C(C#N)=C/c1ccc(-c2nc3ccccc3s2)o1 | -3.3 | 3.2 | 2.3 | 0.4 | · | ·
C=CCNC(=S)NNC(=O)c1cccn(Cc2ccc(Cl)cc2)c1=O | 5.2 | 27.3* | 1.4 | -0.1 | 38.9* | 46.6*
COCCN(C(=O)Cc1cccs1)c1nnc(-c2ccncc2)s1 | -4.0 | 17.3* | 0.1 | -0.9 | 40.0* | 42.2*
CCOC(=O)C1=C(c2ccccc2)NC(SCC(N)=O)=C(C#N)C1c1cccnc1 (stereo not given) | -5.5 | 0.4 | 1.0 | -0.8 | · | ·
Cc1cc(=O)oc2c3c(cc(OCC(=O)Nc4cccnc4)c12)OC(C)(C)CC3 | 3.0 | -1.5 | 5.6 | 0.2 | · | ·
COc1ccc(/C=N/NC(=O)c2nc(Cl)c(Cl)c(N)c2Cl)cc1COc1ccccc1F | -1.0 | 42.1* | -0.1 | -0.3 | 58.8* | 72.5*
Cc1ccc2nc3c(cc(C(N)=S)c(=N)n3CCCOC(C)C)c(=O)n2c1 | 15.8 | 14.2* | 26.5 | 0.4 | 2.5 | 3.3
COCC(=O)N(C)c1nnc(-c2ccccn2)s1 | 0.9 | 63.2* | 0.7 | 2.6 | 82.2* | 77.3*
CCC(C)NC(=O)c1cc2cc3ccc(OC)cc3nc2o1 (stereo not given) | -8.9 | 39.9* | 3.3 | -27.8 | 44.0* | 63.1*
COc1ccc(C2C(C(=O)N3CCN(c4ccccc4C)CC3)CC(=O)N2c2ccc(OC)cc2)cc1 (stereo not given) | -7.2 | 0.4 | 0.4 | · | · | ·
COC(=O)C(=Cc1ccc(OCc2ccc([N+](=O)[O-])cc2)c(OC)c1)C(=O)OC | 12.8 | 0.0 | 5.7 | 3.3 | · | ·
CC(C)(C)c1ccc(S(=O)(=O)NCC(=O)N2CCN(c3ncccn3)CC2)cc1 | 0.8 | 0.1 | 3.1 | · | · | ·
CC1=C(C(=O)Nc2ccc(F)cc2)C(c2ccncc2)C2=C(CCCC2=O)N1 (stereo not given) | 1.6 | 3.5 | -0.9 | -0.7 | · | ·
COC1=C[C@H](C(=O)NCc2ccccn2)[C@@]2(C)Cc3ccccc3[C@H]2CC1=O | 8.0 | 0.0 | 3.1 | · | · | ·
COC(=O)c1cc(-c2ccc(C)c3ccccc23)c(=O)n2c1CCC2 | 0.1 | 1.2 | -0.2 | · | · | ·
CN(C(=O)C1CCCO1)c1nnc(-c2ccncc2)s1 (stereo not given) | 3.1 | 130.4* | -4.0 | -0.4 | 166.7* | 166.5*
O=C1CCc2cc(S(=O)(=O)N3CCN(Cc4cccc5c4OCO5)CC3)ccc2N1 | -2.2 | 0.3 | -0.7 | · | · | ·
